Source: the supplement of paper PMC10849652
Targets with a hit are over-represented here; the source holds about 8,800 in all. About 0.5% of all pairs of compound and target were hits.

Columns and labels:
Test in all cases: log2 fold change, soluble protein after heating vs DMSO (PISA); higher = thermal stabilisation; K562 lysate, 10 uM; active = over 0.2 and 3.5 SD of the protein, either way, in both replicates (recomputed)
erlotinib = compound: C#Cc1cccc(Nc2ncnc3cc(OCCOC)c(OCCOC)cc23)c1 [erlotinib]
Procedure, shortened: (§1)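 Quantification was by TMTpro 16plex LC-MS/MS with equalised channel sums, applied to the supernatant after 21,000xg for 90 min. Samples were crude K562 extract at 1 mg/mL protein in PBS pH 7.4 with 1 mM MgCl2, treated with 10 μM compound for 30 min, heated for 3 min across 48°C-58°C, pooled and brought to 0.5% NP-40 at 4°C. Values are log-two fold changes in thermal stability relative to solvent controls, from duplicates.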

[1] = compound: C/C(=N\NC(=O)C1=CC(=CC=C1)S(=O)(=O)N2CCOCC2)/C3=C(C=CC(=C3)Cl)O
Procedure, shortened: as §1

[2] = compound: C1=CC(=CC=C1C2=NC3=C(N2)C=C(C=C3)C(=O)N)OC4=CC=C(C=C4)Cl
Procedure, shortened: as §1

[3] = compound: C1=CC2=C(C=CC(=C2)/C=C\3/C(=O)NC(=NCC4=CC=CS4)S3)N=C1
Procedure, shortened: as §1

[4] = compound: C1=CC2=NC=CN=C2C=C1/C=C/3\C(=O)NC(=O)S3
Procedure, shortened: as §1

[5] = compound: C1=CC=C(C=C1)C2=NC(=C(N2)C3=CC=NC=C3)C4=CC(=C(C=C4)Cl)O
Procedure, shortened: as §1

[6] = compound: C1=CC=C2C(=C1)C3=NNC4=CC=CC(=C43)C2=O
Procedure, shortened: as §1

[7] = compound: C1CCN(C1)C(=O)NC2=CC=CC(=C2)NC3=NC=C(C(=N3)NCCC4=CN=CN4)Br
Procedure, shortened: as §1

[8] = compound: C1CN(CCC1(CC2=CC=C(C=C2)Cl)N)C3=NC=NC4=C3C=CN4
Procedure, shortened: as §1

IRAK-1-4 Inhibitor I = compound: C1COCCN1CCN2C3=CC=CC=C3N=C2NC(=O)C4=CC(=CC=C4)[N+](=O)[O-] [IRAK-1-4 Inhibitor I]
Procedure, shortened: as §1

Measured: log2 fold change

FIG4 (UniProt Q92562)
Sequence of UniProt Q92562 (Q92562 whole entry, looked up): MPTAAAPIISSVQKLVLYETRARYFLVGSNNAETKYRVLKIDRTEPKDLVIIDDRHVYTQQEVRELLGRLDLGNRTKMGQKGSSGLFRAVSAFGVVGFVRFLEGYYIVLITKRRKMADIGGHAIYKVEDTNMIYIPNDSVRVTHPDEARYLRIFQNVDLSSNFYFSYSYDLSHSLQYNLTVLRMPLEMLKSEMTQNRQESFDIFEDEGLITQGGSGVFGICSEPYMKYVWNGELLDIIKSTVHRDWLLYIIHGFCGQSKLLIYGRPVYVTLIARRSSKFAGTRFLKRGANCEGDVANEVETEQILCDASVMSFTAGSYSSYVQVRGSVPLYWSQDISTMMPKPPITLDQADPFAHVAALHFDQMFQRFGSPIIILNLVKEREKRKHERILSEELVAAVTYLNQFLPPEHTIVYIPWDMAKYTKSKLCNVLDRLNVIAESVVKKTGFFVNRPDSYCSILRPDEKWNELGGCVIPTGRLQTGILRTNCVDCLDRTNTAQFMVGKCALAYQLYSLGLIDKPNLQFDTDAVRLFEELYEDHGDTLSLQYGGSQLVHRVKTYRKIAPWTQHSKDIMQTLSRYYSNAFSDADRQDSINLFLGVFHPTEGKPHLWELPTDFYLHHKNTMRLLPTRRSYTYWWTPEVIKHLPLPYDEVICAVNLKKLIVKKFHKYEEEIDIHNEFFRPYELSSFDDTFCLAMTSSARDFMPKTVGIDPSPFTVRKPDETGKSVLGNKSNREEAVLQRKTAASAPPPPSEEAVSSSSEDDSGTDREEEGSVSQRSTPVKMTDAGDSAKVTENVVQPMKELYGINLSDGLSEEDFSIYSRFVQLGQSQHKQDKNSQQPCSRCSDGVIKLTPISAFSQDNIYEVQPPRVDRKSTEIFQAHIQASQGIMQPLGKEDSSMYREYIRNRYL
inactive: erlotinib 0.032 | [1] -0.032 | [2] -0.029 | [3] 0 | [4] 0.007 | [5] 0.064 | [6] 0.02 | [7] 0.061 | [8] -0.053 | IRAK-1-4 Inhibitor I 0.003

FARSB (UniProt Q9NSD9)
inactive: erlotinib -0.004 | [1] 0.019 | [2] -0.007 | [3] -0.01 | [4] -0.02 | [5] 0.039 | [6] -0.021 | [7] -0.004 | [8] 0.011 | IRAK-1-4 Inhibitor I -0.027

FREM2 (UniProt Q5SZK8)
inactive: erlotinib 0.015 | [1] -0.095 | [2] -0.109 | [3] -0.065 | [4] 0.047 | [5] 0.008 | [6] -0.051 | [7] -0.02 | [8] -0.021 | IRAK-1-4 Inhibitor I 0.009

FBXO22 (UniProt Q8NEZ5)
inactive: erlotinib 0.042 | [1] -0.022 | [2] 0.048 | [3] 0.016 | [4] 0.02 | [5] -0.002 | [6] -0.01 | [7] 0.029 | [8] 0.049 | IRAK-1-4 Inhibitor I 0.007

FAM53B (UniProt Q14153)
Sequence of UniProt Q14153 (Q14153 whole entry, looked up): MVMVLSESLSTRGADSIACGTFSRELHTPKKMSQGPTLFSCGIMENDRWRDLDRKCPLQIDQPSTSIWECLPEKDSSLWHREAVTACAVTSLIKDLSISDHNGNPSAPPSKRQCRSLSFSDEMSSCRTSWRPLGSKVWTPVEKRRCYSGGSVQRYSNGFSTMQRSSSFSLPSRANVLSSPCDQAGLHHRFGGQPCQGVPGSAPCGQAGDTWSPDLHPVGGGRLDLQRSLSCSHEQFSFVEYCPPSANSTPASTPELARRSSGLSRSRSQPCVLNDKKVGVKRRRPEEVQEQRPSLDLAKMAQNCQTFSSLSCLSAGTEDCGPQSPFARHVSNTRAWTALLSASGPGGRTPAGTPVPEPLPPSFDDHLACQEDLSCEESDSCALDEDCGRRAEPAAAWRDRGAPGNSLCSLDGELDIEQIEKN
inactive: erlotinib 0.057 | [1] -0.087 | [2] -0.03 | [3] 0.015 | [4] -0.004 | [5] -0.047 | [6] -0.024 | [7] -0.034 | [8] 0.006 | IRAK-1-4 Inhibitor I 0.203

EPRS (UniProt P07814)
inactive: erlotinib 0.028 | [1] 0.032 | [2] -0.007 | [3] 0.01 | [4] 0.014 | [5] 0.017 | [6] -0.026 | [7] 0 | [8] -0.004 | IRAK-1-4 Inhibitor I -0.006

FTSJ3 (UniProt Q8IY81)
inactive: erlotinib 0.064 | [1] -0.157 | [2] 0.002 | [3] -0.014 | [4] -0.028 | [5] 0.025 | [6] 0.065 | [7] 0.012 | [8] 0.022 | IRAK-1-4 Inhibitor I -0.018

GALNT2 (UniProt Q10471)
inactive: erlotinib -0.028 | [1] 0.005 | [2] -0.098 | [3] 0.054 | [4] -0.004 | [5] -0.04 | [6] -0.056 | [7] -0.045 | [8] 0.002 | IRAK-1-4 Inhibitor I -0.012

FBXO9 (UniProt Q9UK97)
Sequence of UniProt Q9UK97 (Q9UK97 whole entry, looked up): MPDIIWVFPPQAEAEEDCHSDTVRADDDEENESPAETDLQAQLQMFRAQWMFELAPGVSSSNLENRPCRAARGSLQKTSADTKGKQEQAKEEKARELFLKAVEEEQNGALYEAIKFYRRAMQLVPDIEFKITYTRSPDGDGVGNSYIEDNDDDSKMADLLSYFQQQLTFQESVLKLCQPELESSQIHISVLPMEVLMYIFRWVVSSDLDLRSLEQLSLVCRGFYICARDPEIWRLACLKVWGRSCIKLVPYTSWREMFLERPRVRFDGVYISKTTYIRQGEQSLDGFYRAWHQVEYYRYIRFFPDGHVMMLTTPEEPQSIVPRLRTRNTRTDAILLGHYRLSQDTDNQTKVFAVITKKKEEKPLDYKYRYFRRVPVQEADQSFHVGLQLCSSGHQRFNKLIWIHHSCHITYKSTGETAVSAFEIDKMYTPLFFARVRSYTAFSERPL
inactive: erlotinib -0.06 | [1] 0.126 | [2] 0.091 | [3] 0.013 | [4] 0.086 | [5] 0.01 | [6] -0.032 | [7] 0.019 | [8] -0.108 | IRAK-1-4 Inhibitor I -0.005

EEF1AKMT4 (UniProt P0DPD7)
inactive: erlotinib 0.057 | [1] 0.097 | [2] 0.073 | [3] 0.025 | [4] 0.039 | [5] -0.021 | [6] -0.081 | [7] -0.019 | [8] 0.08 | IRAK-1-4 Inhibitor I 0.107

GGA2 (UniProt Q9UJY4)
inactive: erlotinib -0.014 | [1] 0.042 | [2] 0.064 | [3] 0.016 | [4] 0.019 | [5] 0.014 | [6] -0.054 | [7] 0.074 | [8] 0.034 | IRAK-1-4 Inhibitor I 0.01

ENO2 (UniProt P09104)
inactive: erlotinib 0.013 | [1] 0.013 | [2] 0.03 | [3] -0.037 | [4] 0.056 | [5] -0.091 | [6] 0.024 | [7] 0.005 | [8] -0.02 | IRAK-1-4 Inhibitor I -0.036

FBXO38 (UniProt Q6PIJ6)
inactive: erlotinib 0.102 | [1] 0.041 | [2] 0.013 | [3] -0.047 | [4] -0.041 | [5] 0.06 | [6] 0.077 | [7] -0.06 | [8] 0.021 | IRAK-1-4 Inhibitor I -0.052

EP400 isoform 5 (UniProt Q96L91)
inactive: erlotinib 0.045 | [1] 0.01 | [2] -0.007 | [3] -0.023 | [4] -0.042 | [5] -0.003 | [6] -0.074 | [7] -0.027 | [8] -0.023 | IRAK-1-4 Inhibitor I -0.005

EMP3 (UniProt P54852)
Sequence of UniProt P54852 (P54852 whole entry, looked up): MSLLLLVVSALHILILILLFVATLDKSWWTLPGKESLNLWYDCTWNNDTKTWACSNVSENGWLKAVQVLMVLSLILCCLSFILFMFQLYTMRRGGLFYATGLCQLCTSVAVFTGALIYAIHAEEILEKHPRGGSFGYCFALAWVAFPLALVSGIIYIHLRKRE
inactive: erlotinib 0.008 | [1] -0.015 | [2] 0.018 | [3] 0.017 | [4] 0.004 | [5] 0 | [6] 0.007 | [7] -0.002 | [8] 0.029 | IRAK-1-4 Inhibitor I 0.053

EEF1A1, A0A087WVQ9
inactive: erlotinib 0.029 | [1] -0.049 | [2] 0.054 | [3] -0.069 | [4] -0.016 | [5] -0.035 | [6] -0.072 | [7] -0.019 | [8] -0.001 | IRAK-1-4 Inhibitor I 0.03

ESYT2 (UniProt H7BXI1)
inactive: erlotinib -0.056 | [1] 0.037 | [2] -0.017 | [3] 0.042 | [4] -0.025 | [5] -0.022 | [6] -0.076 | [7] -0.005 | [8] -0.008 | IRAK-1-4 Inhibitor I 0.019

FAM118A (UniProt Q9NWS6)
inactive: erlotinib 0.03 | [1] -0.03 | [2] -0.016 | [3] 0.022 | [4] 0.029 | [5] 0.012 | [6] -0.006 | [7] 0.021 | [8] 0.048 | IRAK-1-4 Inhibitor I 0.051

FAT2 (UniProt Q9NYQ8)
inactive: erlotinib 0.215 | [1] -0.092 | [2] -0.311 | [3] 0.038 | [4] -0.076 | [5] -0.135 | [6] -0.147 | [7] -0.007 | [8] 0.01 | IRAK-1-4 Inhibitor I -0.016

DST (UniProt Q03001)
inactive: erlotinib 0.025 | [1] -0.035 | [2] 0.046 | [3] -0.03 | [4] -0.042 | [5] 0 | [6] -0.16 | [7] -0.046 | [8] 0 | IRAK-1-4 Inhibitor I 0.04

EEFSEC (UniProt P57772)
inactive: erlotinib -0.006 | [1] 0.054 | [2] -0.044 | [3] -0.022 | [4] 0.006 | [5] -0.044 | [6] -0.054 | [7] -0.025 | [8] -0.007 | IRAK-1-4 Inhibitor I -0.024

GCN1 (UniProt Q92616)
Sequence of UniProt Q92616 (Q92616 whole entry, looked up): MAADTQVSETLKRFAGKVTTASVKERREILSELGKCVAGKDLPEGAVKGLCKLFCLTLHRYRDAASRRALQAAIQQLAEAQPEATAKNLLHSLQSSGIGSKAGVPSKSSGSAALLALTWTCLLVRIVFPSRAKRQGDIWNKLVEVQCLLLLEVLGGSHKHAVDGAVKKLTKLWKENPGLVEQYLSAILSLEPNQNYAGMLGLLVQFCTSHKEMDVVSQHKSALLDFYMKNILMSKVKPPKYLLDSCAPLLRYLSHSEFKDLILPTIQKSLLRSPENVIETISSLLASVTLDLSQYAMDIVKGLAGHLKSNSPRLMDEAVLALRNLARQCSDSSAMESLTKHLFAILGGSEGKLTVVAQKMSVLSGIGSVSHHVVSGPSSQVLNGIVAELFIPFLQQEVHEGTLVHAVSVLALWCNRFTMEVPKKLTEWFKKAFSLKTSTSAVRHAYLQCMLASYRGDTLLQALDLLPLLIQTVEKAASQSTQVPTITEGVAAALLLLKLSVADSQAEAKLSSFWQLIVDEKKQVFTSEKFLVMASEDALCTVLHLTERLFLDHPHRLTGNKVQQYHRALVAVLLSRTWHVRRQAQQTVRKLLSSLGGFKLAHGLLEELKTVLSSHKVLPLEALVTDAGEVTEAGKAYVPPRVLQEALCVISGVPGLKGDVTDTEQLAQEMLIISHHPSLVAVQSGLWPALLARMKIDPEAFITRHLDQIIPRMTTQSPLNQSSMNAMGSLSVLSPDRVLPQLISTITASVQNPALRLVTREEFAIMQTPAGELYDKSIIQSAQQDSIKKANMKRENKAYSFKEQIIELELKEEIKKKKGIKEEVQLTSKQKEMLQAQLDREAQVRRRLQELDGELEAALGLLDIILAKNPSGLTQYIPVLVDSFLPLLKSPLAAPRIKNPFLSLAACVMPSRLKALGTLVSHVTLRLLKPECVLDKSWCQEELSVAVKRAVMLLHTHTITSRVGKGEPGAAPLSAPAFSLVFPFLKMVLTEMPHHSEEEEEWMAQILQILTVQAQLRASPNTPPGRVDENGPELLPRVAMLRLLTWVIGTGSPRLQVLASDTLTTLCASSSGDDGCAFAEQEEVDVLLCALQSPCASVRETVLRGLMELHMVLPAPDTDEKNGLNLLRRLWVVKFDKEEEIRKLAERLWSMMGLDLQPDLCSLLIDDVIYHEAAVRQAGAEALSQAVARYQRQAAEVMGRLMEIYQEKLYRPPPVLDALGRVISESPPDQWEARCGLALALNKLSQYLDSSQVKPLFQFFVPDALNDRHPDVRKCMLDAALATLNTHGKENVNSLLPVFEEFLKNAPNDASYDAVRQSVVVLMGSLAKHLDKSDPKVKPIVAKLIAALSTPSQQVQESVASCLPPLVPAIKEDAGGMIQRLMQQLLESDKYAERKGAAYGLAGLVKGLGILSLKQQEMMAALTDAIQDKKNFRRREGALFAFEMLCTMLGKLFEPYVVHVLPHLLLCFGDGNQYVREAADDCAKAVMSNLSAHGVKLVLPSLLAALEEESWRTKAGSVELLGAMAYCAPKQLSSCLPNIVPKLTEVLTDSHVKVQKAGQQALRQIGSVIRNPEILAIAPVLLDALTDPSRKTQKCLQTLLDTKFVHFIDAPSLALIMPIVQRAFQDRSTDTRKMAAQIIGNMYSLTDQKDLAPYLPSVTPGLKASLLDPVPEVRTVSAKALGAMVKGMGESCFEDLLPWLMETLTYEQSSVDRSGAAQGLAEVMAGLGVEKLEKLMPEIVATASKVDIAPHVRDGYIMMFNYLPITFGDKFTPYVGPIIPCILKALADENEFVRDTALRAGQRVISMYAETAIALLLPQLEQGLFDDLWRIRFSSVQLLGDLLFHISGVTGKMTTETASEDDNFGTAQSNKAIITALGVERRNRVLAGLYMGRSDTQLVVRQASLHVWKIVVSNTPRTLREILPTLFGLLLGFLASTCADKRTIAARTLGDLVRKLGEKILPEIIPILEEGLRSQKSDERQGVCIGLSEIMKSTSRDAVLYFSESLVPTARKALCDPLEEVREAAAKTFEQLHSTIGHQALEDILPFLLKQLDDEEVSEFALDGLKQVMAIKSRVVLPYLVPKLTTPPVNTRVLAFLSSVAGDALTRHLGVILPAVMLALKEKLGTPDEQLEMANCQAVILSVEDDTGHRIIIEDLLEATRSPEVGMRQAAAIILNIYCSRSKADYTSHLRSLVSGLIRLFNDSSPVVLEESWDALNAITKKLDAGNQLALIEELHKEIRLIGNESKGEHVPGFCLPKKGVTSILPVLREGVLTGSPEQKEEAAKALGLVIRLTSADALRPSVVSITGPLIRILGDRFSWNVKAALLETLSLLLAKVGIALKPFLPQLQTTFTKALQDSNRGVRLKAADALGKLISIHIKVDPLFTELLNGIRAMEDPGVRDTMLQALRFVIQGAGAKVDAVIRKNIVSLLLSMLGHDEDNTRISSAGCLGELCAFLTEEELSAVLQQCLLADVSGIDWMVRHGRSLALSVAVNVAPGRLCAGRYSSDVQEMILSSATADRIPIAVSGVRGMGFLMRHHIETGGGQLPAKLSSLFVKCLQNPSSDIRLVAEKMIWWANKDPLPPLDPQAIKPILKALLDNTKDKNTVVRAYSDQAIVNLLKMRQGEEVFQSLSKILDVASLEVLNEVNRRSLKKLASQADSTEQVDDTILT
inactive: erlotinib 0.048 | [1] 0.066 | [2] -0.086 | [3] 0.022 | [4] 0.054 | [5] 0.026 | [6] -0.016 | [7] -0.008 | [8] 0.003 | IRAK-1-4 Inhibitor I 0.008

GABPB1 (UniProt Q06547)
Sequence of UniProt Q06547 (Q06547 whole entry, looked up): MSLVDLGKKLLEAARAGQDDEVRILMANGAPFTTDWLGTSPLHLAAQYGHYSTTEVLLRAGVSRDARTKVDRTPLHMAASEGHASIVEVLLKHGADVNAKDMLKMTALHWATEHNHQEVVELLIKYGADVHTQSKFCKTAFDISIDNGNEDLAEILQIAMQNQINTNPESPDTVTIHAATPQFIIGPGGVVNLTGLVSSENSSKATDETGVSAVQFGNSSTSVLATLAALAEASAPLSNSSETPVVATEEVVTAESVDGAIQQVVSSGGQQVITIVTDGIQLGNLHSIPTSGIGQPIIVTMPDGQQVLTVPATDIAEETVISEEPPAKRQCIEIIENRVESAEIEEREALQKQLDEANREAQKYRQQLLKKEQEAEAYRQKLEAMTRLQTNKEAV
inactive: erlotinib -0.004 | [1] 0.033 | [2] 0.012 | [3] 0.028 | [4] 0.035 | [5] 0.016 | [6] -0.009 | [7] 0.026 | [8] -0.008 | IRAK-1-4 Inhibitor I -0.042

GAA (UniProt P10253)
inactive: erlotinib 0.077 | [1] 0.046 | [2] 0.054 | [3] -0.041 | [4] -0.005 | [5] 0.006 | [6] -0.208 | [7] 0.007 | [8] 0.092 | IRAK-1-4 Inhibitor I 0.025

ELF2 (UniProt Q15723)
inactive: erlotinib 0.023 | [1] -0.136 | [2] 0.059 | [3] -0.068 | [4] 0.07 | [5] -0.036 | [6] -0.056 | [7] 0.009 | [8] -0.022 | IRAK-1-4 Inhibitor I -0.01

GBF1 (UniProt Q92538)
inactive: erlotinib 0.044 | [1] 0.043 | [2] -0.036 | [3] -0.009 | [4] 0.002 | [5] -0.008 | [6] -0.012 | [7] -0.007 | [8] 0.023 | IRAK-1-4 Inhibitor I 0.058

FIGNL1 (UniProt Q6PIW4)
inactive: erlotinib -0.008 | [1] -0.019 | [2] -0.025 | [3] 0.005 | [4] -0.011 | [5] -0.005 | [6] -0.015 | [7] 0.035 | [8] 0.006 | IRAK-1-4 Inhibitor I 0.008

ESPL1 (UniProt Q14674)
inactive: erlotinib 0.147 | [1] 0.019 | [2] 0.074 | [3] -0.086 | [4] 0.009 | [5] -0.011 | [6] 0.054 | [7] -0.025 | [8] 0.006 | IRAK-1-4 Inhibitor I -0.028

FAM83A (UniProt Q86UY5)
inactive: erlotinib 0 | [1] 0.168 | [2] 0.097 | [3] 0.038 | [4] -0.054 | [5] -0.107 | [6] -0.031 | [7] -0.062 | [8] 0.008 | IRAK-1-4 Inhibitor I 0.019

FANCD2 isoform 1 (UniProt Q9BXW9)
inactive: erlotinib 0.059 | [1] 0.002 | [2] 0.019 | [3] -0.049 | [4] 0.01 | [5] 0.006 | [6] -0.092 | [7] -0.062 | [8] 0.095 | IRAK-1-4 Inhibitor I 0.036
